# FLuc counter = firefly luciferase modulation, counter-screen for miR-21 project; P08659; purified FLuc, Km substrates, luminescence inhibition; Potency, µM (highest dose often 57.5 µM), for the others: top-dose activity change, negative = inhibition, most hits filed as inhibitors; 360,000 tested, 6.9% active;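 further: plate controls were vehicle for no effect and reference inhibitor for full effect; nearly all actives have a fitted effect of over 55% in size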
#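 Purified P. pyralis luciferase, 10 nM final, with Km-level 10 uM D-luciferin and 10 uM ATP in 50 mM Tris acetate pH 7.5, 10 mM Mg acetate, 0.01% Tween-20, 0.05% BSA; 6-point qHTS titration about 60 µM downward; luminescence read.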
# ELG1 genotoxic = induces genotoxicity in HEK293T cells with luciferase-tagged ELG1; Potency, µM (titrated, usually from 46 µM), for the others: at the highest dose activity change, positive = activation, hits mostly activators; HEK293T ELG1-luciferase reporter, luminescence, 16 h; 330,000 tested, 1.3% active; further: % of control where 0% means no effect; nearly all actives have a fitted effect of over 60% in size
#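 Cells (2,000/well) expressing the ELG1-luciferase fusion are dosed by pin tool and kept 16 hr at 37 °C, 5% CO2. Signal comes from ONE-Glo luciferase reagent after 30 min at room temperature.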
# ELG1 repair inh = blocks ELG1-dependent DNA repair in HEK293T cells; HEK293T ELG1-luciferase reporter, luminescence, 16 h; DNA damage induced by 5-fluorouridine; Potency, µM (highest dose often 46.1 µM), inactives show at the top dose activity change, negative = inhibition, usual class: inhibitors; 330,000 tested, 2.3% active; AID 504467; further: on the % scale 0 is the no-effect control and ±100 the full control effect; nearly all actives have a fitted effect of over 55% in size
#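 Quantitative HTS, concentration-response format. 2,000 cells/well co-treated with 5-fluorouridine and compound, 16 hr in 5% CO2 at 37 °C; ONE-Glo luminescence read after 30 min.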
# SMN2 splice up = enhancers of SMN2 splice variant expression | 210,000 tested, 2.8% active | HEK293 SMN2-luciferase splicing reporter, luminescence, 30-36 h | Potency, µM (top dose mostly 46.1 µM), for inactives: top-dose activity change, positive = activation, actives largely listed as activators; further: % of control where 0% means no effect; nearly all actives have a fitted effect of over 55% in size
#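 HEK293 cells carry an SMN2 […]–luciferase reporter in which exon 7 inclusion puts luciferase in frame. Cells were plated 10-12 h before compound addition, then incubated 30-36 h at 37C. ONE-Glo luminescence was read; sodium butyrate at 4.5 mM final served as control.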
# NPC1 promoter act = activates the NPC1 promoter. Huh7 NPC1 promoter luciferase reporter, 24 h. Potency, µM (highest dose often 9.22 µM), for the others: at the highest dose activation, actives largely listed as activators. 320,000 tested, 2.4% active; further: % of control where 0% means no effect; nearly all actives have a fitted effect of over 60% in size
#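 Readout is luciferase luminescence, reflecting NPC1 promoter activation in stably transfected Huh7 cells after 24 h compound exposure at 37 °C in reduced-serum medium with 10% FBS.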
# Rab9 prom act = activates the Rab9 promoter. Huh7 Rab9 promoter-luciferase reporter, luminescence, 24 h. Potency, µM (top dose mostly 9.22 µM), for the others: top-dose activation, negative = inhibition, usual class: activators. 320,000 tested, 2.8% active. AID 485297; further: % of control where 0% means no effect; nearly all actives have a fitted effect of over 60% in size
#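 Measured in stably transfected Huh7 cells bearing a Rab9 promoter–luciferase construct: 24 h compound treatment at 37 °C, followed by luminescence detection.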
# ELG1 FLuc counter = luciferase inhibition in cell-free luciferin readout for ELG1 hits; shares compounds with ELG1 repair inh; cell-free firefly luciferase luminescence counter-screen, ViewLux; Potency, µM (top dose mostly 46.1 µM), for the others: top-dose activity change, negative = inhibition, hits mostly inhibitors; 350 tested, 3% active; further: on the % scale 0 is the no-effect control and ±100 the full control effect
# ELG1 Luc conf = human ELG1 repair inhibition, luciferase-tagged ELG1 confirmation; AID 624248; Potency, µM (highest dose often 46.1 µM), for inactives: top-dose activity change, negative = inhibition, usual class: inhibitors; shares compounds with ELG1 repair inh; 670 tested, 68% active; HEK293T ELG1-luciferase levels, luminescence; cells co-treated with 5-fluorouridine; further: on the % scale 0 is the no-effect control and ±100 the full control effect; nearly all actives have a fitted effect of over 55% in size
# Target sequence (Q96QE3 whole entry, looked up): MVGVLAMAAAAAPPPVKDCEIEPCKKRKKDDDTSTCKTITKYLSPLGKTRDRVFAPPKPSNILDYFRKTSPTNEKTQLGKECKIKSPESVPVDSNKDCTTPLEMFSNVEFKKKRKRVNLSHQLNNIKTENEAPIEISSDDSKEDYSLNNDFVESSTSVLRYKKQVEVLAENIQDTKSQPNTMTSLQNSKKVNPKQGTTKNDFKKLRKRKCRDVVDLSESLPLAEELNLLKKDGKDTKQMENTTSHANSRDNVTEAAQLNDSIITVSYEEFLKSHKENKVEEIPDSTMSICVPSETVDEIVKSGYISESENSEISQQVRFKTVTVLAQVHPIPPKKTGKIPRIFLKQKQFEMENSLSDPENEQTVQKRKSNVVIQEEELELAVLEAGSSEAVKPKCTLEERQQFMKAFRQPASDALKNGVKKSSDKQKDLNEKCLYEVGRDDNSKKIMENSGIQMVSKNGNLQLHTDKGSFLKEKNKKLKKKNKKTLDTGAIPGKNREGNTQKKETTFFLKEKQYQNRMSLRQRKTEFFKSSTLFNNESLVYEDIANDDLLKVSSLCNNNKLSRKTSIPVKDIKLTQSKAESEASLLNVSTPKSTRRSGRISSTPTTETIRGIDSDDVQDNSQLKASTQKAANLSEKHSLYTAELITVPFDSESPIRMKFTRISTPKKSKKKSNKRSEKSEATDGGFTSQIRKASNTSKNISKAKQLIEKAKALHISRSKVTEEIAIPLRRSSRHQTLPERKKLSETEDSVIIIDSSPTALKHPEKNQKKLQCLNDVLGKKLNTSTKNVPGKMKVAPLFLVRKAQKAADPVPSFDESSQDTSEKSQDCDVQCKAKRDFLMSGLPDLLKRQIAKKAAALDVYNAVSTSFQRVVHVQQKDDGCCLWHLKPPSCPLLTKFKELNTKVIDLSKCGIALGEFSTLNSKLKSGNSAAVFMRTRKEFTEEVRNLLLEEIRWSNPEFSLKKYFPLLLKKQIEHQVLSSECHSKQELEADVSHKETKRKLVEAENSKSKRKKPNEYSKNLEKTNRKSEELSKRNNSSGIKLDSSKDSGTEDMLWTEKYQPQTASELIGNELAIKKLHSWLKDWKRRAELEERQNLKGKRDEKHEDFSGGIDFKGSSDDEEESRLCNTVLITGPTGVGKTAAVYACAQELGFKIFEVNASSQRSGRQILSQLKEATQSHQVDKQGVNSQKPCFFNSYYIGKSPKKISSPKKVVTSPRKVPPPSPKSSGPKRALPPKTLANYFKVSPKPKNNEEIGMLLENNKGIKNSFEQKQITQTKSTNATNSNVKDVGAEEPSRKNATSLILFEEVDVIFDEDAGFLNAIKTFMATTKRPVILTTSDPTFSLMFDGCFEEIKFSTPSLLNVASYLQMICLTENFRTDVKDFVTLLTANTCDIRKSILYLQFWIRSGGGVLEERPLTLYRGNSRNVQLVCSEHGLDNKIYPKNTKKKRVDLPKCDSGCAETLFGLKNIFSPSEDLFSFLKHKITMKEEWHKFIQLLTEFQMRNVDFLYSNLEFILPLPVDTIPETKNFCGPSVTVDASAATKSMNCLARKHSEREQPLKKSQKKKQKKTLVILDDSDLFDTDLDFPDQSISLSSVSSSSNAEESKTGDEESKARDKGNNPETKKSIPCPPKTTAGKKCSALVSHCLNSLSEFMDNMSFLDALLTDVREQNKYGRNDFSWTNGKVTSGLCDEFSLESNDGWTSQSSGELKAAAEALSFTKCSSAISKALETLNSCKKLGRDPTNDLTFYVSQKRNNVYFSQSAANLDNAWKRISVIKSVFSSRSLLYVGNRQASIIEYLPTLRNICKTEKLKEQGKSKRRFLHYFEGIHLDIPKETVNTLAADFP
# ELG1-Luc MMS = inhibits ELG1-dependent repair under MMS stimulation in HEK293T cells; shares compounds with ELG1 repair inh; HEK293T luciferase-tagged ELG1 level, MMS stimulated; Potency, µM (top dose mostly 46.1 µM), without a hit: top-dose activity change, negative = inhibition, usual class: inhibitors; 670 tested, 53% active; AID 624249; further: on the % scale 0 is the no-effect control and ±100 the full control effect; nearly all actives have a fitted effect of over 60% in size
# ELG1 5FU viab = confirmation of ELG1 repair inhibitors: viability with 5FU; cell viability with 5-FU, ELG1-dependent repair; 670 tested, under 10 active; AID 624250; shares compounds with ELG1 repair inh; Potency, µM (top dose mostly 46.1 µM), for the others: top-dose activity change, negative = viability loss, hits mostly cytotoxic;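 further: ELG1-luc HEK293T cells cotreated with 5-fluorouridine at 10 µM final; viability measured 16 h after compound addition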
# ELG1 MMS viab = confirmation of ELG1 repair inhibitors: viability with MMS; AID 624251; shares compounds with ELG1 repair inh; Cell viability with MMS, ELG1-dependent DNA repair; 670 tested, 33% active; Potency, µM (titrated, usually from 46.1 µM), for the others: at the highest dose activity change, negative = viability loss, usual class: cytotoxic;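 further: ELG1-luc HEK293T cells co-treated with 10 µM MMS; viability read 16 h after compound addition; on the % scale 0 is the no-effect control and ±100 the full control effect; nearly all actives have a fitted effect of over 60% in size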
# Cell viab unstim = counter-screen for ELG1 repair inhibitors: unstimulated cell viability. shares compounds with ELG1 repair inh. cell viability counter-screen, unstimulated, luminescence. Potency, µM (titrated, usually from 45.9 µM), inactives show at the top dose activity change, negative = loss of viability, actives largely listed as cytotoxic. 900 tested, 8% active. AID 624252;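 further: compound exposure lasted 16 hours before reading; on the % scale 0 is the no-effect control and ±100 the full control effect; nearly all actives have a fitted effect of over 55% in size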
# FLuc enzyme = inhibits purified firefly luciferase, counter-screen for ELG1 hits. shares compounds with ELG1 repair inh. purified firefly luciferase, luminescence counter-screen. Potency, µM (series often up to 57.5 µM), inactives show top-dose activity, negative = inhibition, most hits filed as inhibitors. 350 tested, 10% active; further: on the % scale 0 is the no-effect control and ±100 the full control effect
# * hit, by the source's call; ? = inconclusive; . = no result shown; ! = not active in a repeat; [ ] = dose if it differs, or a comment. Compounds with a hit are over-represented: about 9.4% of the library has one in this group of screens. The call rests on the fitted dose curve; in most records, active means well fitted curve in the direction sought with a large enough effect; inconclusive means small, poorly fitted or top-dose-only effect, or another doubt; inactive means no such curve, though single readings can be large; an effect the other way counts as inactive or inconclusive. Potency means the concentration at half of the fitted maximal effect.
SMILES,FLuc counter,ELG1 genotoxic,ELG1 repair inh,SMN2 splice up,NPC1 promoter act,Rab9 prom act,ELG1 FLuc counter,ELG1 Luc conf,ELG1-Luc MMS,ELG1 5FU viab,ELG1 MMS viab,Cell viab unstim,FLuc enzyme
C/C(=N\NC(=O)CCCOc1ccc(Cl)cc1C)c1ccc(C)o1,-13%,-2%,-11%,-23%,-2%,-6%,.,.,.,.,.,.,.
COc1cc2c(C#CCCO)c(-c3ccsc3)oc(=O)c2cc1OC,.,0%,?,.,.,.,5%,6.3µM*,7.9µM*,-3%,-8%,?,1%
COc1ccc(/C=C/c2onc(C)c2S(=O)(=O)N2CCC(C(=O)N3CCCCCC3)CC2)cc1,0%,-5%,2.6µM*,.,-7%,1%,.,3.1µM*,16µM*,?,-12%,-16%,.
COc1ccc(CCNC(=O)c2sc3cc(C)ccc3c2Cl)cc1,5%,0%,3%,-23%,0%,-2%,.,.,.,.,.,.,.
COc1ccc(C2=Nn3c(nnc3-c3ccncc3)SC2)cc1,0%,-8%,2.3µM*,12%,5%,3%,-3%,6.3µM*,?,-2%,-6%,-12%,-10%
Cc1nn(-c2ccc(NC(=O)c3ccncc3)cc2)c(C)c1Cl,-4%,-5%,4.6µM*,.,-29%,-29%,.,14µM*,2.2µM*,-16%,1.6µM*,16µM*,.
C[C@H](CO)N1C[C@H](C)[C@@H](CN(C)C(=O)Nc2ccc(C(F)(F)F)cc2)Oc2c(NC(=O)Nc3ccc4c(c3)OCO4)cccc2C1=O,.,-3%,0.58µM*,.,.,.,6%,2µM*,-18%,?,9%,-12%,?
CCc1nnc(NS(=O)(=O)c2ccc(N=Cc3c(C)[nH]n(-c4ccc(Cl)cc4)c3=O)cc2)s1,-20%,4%,-2%,-9%[1.84 µM],1%,3%,.,.,.,.,.,.,.
O=C(Nc1ccc(S(=O)(=O)N2CCCCC2c2cccnc2)cc1)c1ccc(F)cc1 (centres undefined),-3%,.,.,.,.,.,.,.,.,.,.,.,.
CCOc1ccc2cc(C#N)c(SCC(=O)N3CCOCC3)nc2c1,?,2.6µM*,?,36%,4µM*,4µM*,85%,.,.,.,.,?,6%
CC1=CC(=C2C(=O)c3ccccc3C2=O)C=C(C)O1,?,20%,?,9%,?,?,.,.,.,.,.,.,.
CCNCc1nc2cc(OC)c(OC)cc2c(=O)[nH]1,-1%,1%,-2%,41%,0%,-2%,.,.,.,.,.,.,.
Cc1cc2cc3c(cc2nc1SCC(=O)N1CCOCC1)OCO3,7%,8%,1%,.,-7%,3%,32%,.,.,.,.,-1%,-10%
Cc1cc(NNC(=O)Nc2cccc(Cl)c2)nc2c1c(C)nn2C,-4%,-5%,0.73µM*,.,-33%,-35%,-8%,?,0.79µM*,-2%,1µM*,-10%,-1%
COc1cccc(-c2cc(NCc3cccs3)ncn2)c1,.,.,.,8.9µM*,.,.,67%,.,.,.,.,-3%,3.7µM*
Cc1cc(C(=O)NNc2ccc(F)cc2)no1,1%,9%,2.9µM*,.,10%,1%,.,-5%,19%,-8%,-2%,1%,.
O=C(O)c1cc2c(s1)-c1ccccc1CC2,-16%,2%,1%,-13%[1.84 µM],2%,8%,.,.,.,.,.,.,.
COc1cc(C(=O)OCCc2cc3ccccc3c(=O)o2)cc(OC)c1OC,-6%,-6%,?,.,-32%,-3%,.,4.4µM*,?,?,?,?,.
COc1cc(OC)c(NC(=O)CSc2nc3ccncc3[nH]2)cc1Cl,-16%,.,.,-40%,-3%,-4%,.,.,.,.,.,.,.
COc1ccc(OCC(=O)Nc2ccc(-c3nc4cc(C)c(C)cc4o3)cc2)cc1,.,.,.,0.56µM*,.,.,57%,.,.,.,.,?,15µM*!
CC(C)(C)c1ccc(C2Sc3ccccc3NC3=C2C(=O)c2ccccc23)cc1 (centres undefined),4%,.,.,1%,.,.,.,.,.,.,.,.,.
COCC(C)OC(=O)c1c(N)n(CC(C)C)c2nc3ccccc3nc12 (centres undefined),-1%,-1%,3.7µM*,0%,2%,1%,.,5µM*,-20%,?,0%,-1%,.
O=C(NCc1ccccc1)C1CCN(C(=O)c2cnn(-c3ccccc3)c2-n2cccc2)CC1,-8%,.,.,-20%,.,.,.,.,.,.,.,.,.
C[C@H]1Cc2c(COc3ccccc3)nc3c(c2CO1)CN(S(=O)(=O)c1ccc(Cl)c2nonc12)CC3,.,.,.,-1%[9.22 µM],.,.,.,.,.,.,.,.,.

# Screens: PubChem, National Center for Advancing Translational Sciences (NCATS)
